Inconclusive results are not listed. Calls of active or inactive are those of the source. Unless noted, calls come from the whole dose curve; as a rule, active = well fitted curve in the direction sought with a large enough effect in the repeat runs; inconclusive = weak or mixed curves; inactive = no such curve, though single readings can be large; an effect the other way counts as inactive or inconclusive.
What was measured:
[1] = qHTS assay to identify small molecule antagonists of the constitutive androstane receptor (CAR) signaling pathway - cell viability counter screen (AID 1224837); note: nearly all actives have a fitted effect of over 45% in size; note: potency is the fitted concentration of half-maximal effect
Method in brief: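 Cytotoxicity counter-screen: CellTiter-Fluor fluorescence after 23 h compound exposure (15-point qHTS) in double-stable HepG2-CYP2B6-hCAR cells, with 50 nM CITCO added.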

[2] = biological target: Nuclear receptor subfamily 1 group I member 3 (Homo sapiens) (UniProt Q14994); assay: qHTS assay to identify small molecule antagonists of the constitutive androstane receptor (CAR) signaling pathway (AID 1224838);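 note: HepG2 cells stably expressing hCAR with CYP2B6 luciferase reporter stimulated by CITCO; nearly all actives have a fitted effect of over 40% in size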; note: potency is the fitted concentration of half-maximal effect
Method in brief: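 Antagonism measured as luciferase signal (ONE-Glo, 30 min, room temperature) in CAR-stimulated cells: HepG2-CYP2B6-hCAR double-stable line exposed 24 hr at 37 C to compound in a 15-point series plus 50 nM CITCO.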

[3] = biological target: Nuclear receptor subfamily 1 group I member 3 (Homo sapiens) (UniProt Q14994); assay: qHTS assay to identify small molecule agonists of the constitutive androstane receptor (CAR) signaling pathway (AID 1224839); note: nearly all actives have a fitted effect of over 15% in size; note: potency is the fitted concentration of half-maximal effect;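 for activation: HepG2 cells stably carrying human CAR and a CYP2B6 luciferase reporter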
Method in brief: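 Double-stable HepG2 cells (hCAR, CYP2B6-2.2kb) seeded 4 h before compound addition. Exposure 24 h with 0.75 uM PK11195 final. Luciferase detected by ONE-Glo.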

[4] = qHTS assay to identify small molecule antagonists of the estrogen related receptor signaling pathway with the pleiotropic PPARgamma coactivator (PGC) from Tox21 10K library - cell viability counter screen (AID 1224840; active = well fitted cell-killing curve with a large enough effect in the repeat runs, not every such curve was filed as active; note: nearly all actives have a fitted effect of over 40% in size; note: potency is the fitted concentration of half-maximal effect)
Method in brief: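 Counter-screen for cytotoxicity: after 17.5 h compound exposure at 37 C, CellTiter-Fluor reagent added to PGC/ERR cells for 30 min and fluorescence read. Cells were seeded at 2,000 per well 6 h before dosing.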

[5] = qHTS assay to identify small molecule antagonists of the estrogen related receptor signaling pathway with the pleiotropic PPARgamma coactivator (PGC) from Tox21 10K library (AID 1224841; call rule not given here; note: actives are mostly falling curves and most rising ones were filed inactive; nearly all actives have a fitted effect of over 50% in size; note: potency is the fitted concentration of half-maximal effect)
Method in brief: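 Luminescence (One-Glo, 30 min at room temperature) after 18 h compound treatment at 37 C of PGC/ERR reporter cells plated at 2,000 cells/well and settled 6 h beforehand.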

[6] = biological target: Thyrotropin receptor (Homo sapiens) (UniProt P16473); assay: qHTS assay to identify small molecule agonists of the thyroid stimulating hormone receptor (TSHR) signaling pathway (AID 1224843; calls by dose curve; note: nearly all actives have a fitted effect of over 45% in size; note: potency is the fitted concentration of half-maximal effect)
Method in brief: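 Agonist activity read as cAMP rise via d2/cryptate HTRF competition, 1 h room-temperature detection, in HEK293 cells expressing TSHR. Fifteen-point titrations, each run in triplicate, with a 30 min room-temperature incubation beforehand.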

[7] = qHTS assay to identify small molecule antagonists of the estrogen related receptor (ERR) signaling pathway from Tox21 library (AID 1224848); note: nearly all actives have a fitted effect of over 50% in size; note: potency is the fitted concentration of half-maximal effect
Method in brief: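 Luciferase luminescence (ONE-Glo, 30 min room temperature) was the read-out. Cells of the NTP-supplied ERR line, 2,000 per well, were given 6 h at 37 C before compound addition in DMSO and 18 h exposure at 37 C.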

[8] = qHTS assay to identify small molecule agonists of the estrogen related receptor (ERR) signaling pathway from Tox21 library (AID 1224849; calls by dose curve; note: nearly all actives have a fitted effect of over 15% in size); details: ERR reporter cell line, ONE-Glo luciferase, 18 h; at 92.4 µM (top of the series) unless noted
Method in brief: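 Luminescent agonist read-out (One-Glo, 30-minute room-temperature incubation) following 18-hour compound treatment at 37 C of the ERR cell line, which had been plated 6 hours before dosing.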

[9] = qHTS RealTime-Glo MT Cell Viability Assay in HEK293 cells - 32 hour (AID 1224868); note: nearly all actives have a fitted effect of over 50% in size; note: potency is the fitted concentration of half-maximal effect; for activity change, negative = cytotoxic: top concentration of the series differs between compounds
Method in brief: (§1)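 Viability tracked continuously by luminescence as live cells reduce a prosubstrate for NanoLuc; HEK293 cells preincubated 5 h, compound-treated at 37 C, and read at 0, 8, 16, 24, 32 and 40 h.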

[10] = A CellTox Green Cytotoxicity Assay to monitor cytotoxicity in HEK293 cells - 0 hour (AID 1224869); note: nearly all actives have a fitted effect of over 50% in size
Method in brief: (§2)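 Fluorescence from a DNA-binding dye excluded by viable cells was measured repeatedly in the same HEK293 wells (600 cells/well) during continuous compound exposure at 37 C. Each assay gives one read point: 0, 8, 16, 24, 32 or 40 h.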

[11] = qHTS RealTime-Glo MT Cell Viability Assay in HepG2 cells - 40 hour (AID 1224870); note: nearly all actives have a fitted effect of over 50% in size; note: potency is the fitted concentration of half-maximal effect
Method in brief: (§3)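 Real-time viability: cells seeded at 600 per well together with NanoLuc and cell-permeant prosubstrate, compounds added after 5 h incubation. Luminescence tracked at 0, 8, 16, 24, 32 and 40 h of exposure.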

[12] = qHTS RealTime-Glo MT Cell Viability Assay in HEK293 cells - 16 hour (AID 1224872); note: nearly all actives have a fitted effect of over 50% in size; note: potency is the fitted concentration of half-maximal effect; for activity change, negative = cytotoxicity: top concentration of the series differs between compounds
Method in brief: as §1

[13] = qHTS assay to identify small molecule agonists of the estrogen related receptor signaling pathway with the pleiotropic PPARgamma coactivator (PGC) from Tox21 10K library (AID 1224842); note: nearly all actives have a fitted effect of over 15% in size
Method in brief: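 Luminescence from One-Glo (30 min, room temperature) measured after PGC/ERR cells had 18 h at 37 C with pinned compound (23 nL in DMSO). Cells had been seeded at 2,000 per well and pre-incubated 6 h.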

[14] = qHTS assay to identify small molecule agonists of H2AX (AID 1224845; active = well fitted activation curve with a large enough effect in the signal ratio in the repeat runs, not every such curve was filed as active; the % refers to the signal ratio)
Method in brief: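 Phospho-H2AX Ser139 measured by HTRF (ex 320 nm; em 665 and 620 nm) after 24 hr antibody incubation. Compounds, 15 concentrations, 0.76% DMSO, were applied to CHO-K1 cells for 3hr at 37C before lysis.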

[15] = qHTS assay to identify small molecule agonists of the hypoxia (HIF-1) signaling pathway (AID 1224846; active = well fitted activation curve with a large enough effect in the signal ratio in the repeat runs, not every such curve was filed as active; the % refers to the signal ratio)
Method in brief: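 Compounds added to ME-180 cells carrying hypoxia-response-element beta-lactamase reporter (0.5% dialyzed FBS, 5 h preplating), 17 h at 37C; agonist activity detected by CCF4-AM B/G FRET read-out.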

[16] = qHTS assay to identify small molecule agonists of H2AX - cell viability counter screen (AID 1224847; calls by dose curve; note: nearly all actives have a fitted effect of over 30% in size; note: potency is the fitted concentration of half-maximal effect; for activity change, negative = cytotoxicity: top concentration of the series differs between compounds)
Method in brief: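 Quantitative HTS viability measurement: CHO-K1 wild-type cells in serum (10% FBS) medium, short 3 hr drug exposure at 37C with 0.76% DMSO, CellTiter-Glo luminescent detection.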

[17] = qHTS RealTime-Glo MT Cell Viability Assay in HepG2 cells - 24 hour (AID 1224867); note: nearly all actives have a fitted effect of over 50% in size; note: potency is the fitted concentration of half-maximal effect
Method in brief: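 Viability was tracked continuously by NanoLuc luminescence from prosubstrate reduced by living HepG2 cells, at successive time points over 40 h of compound exposure. Cells with reagent were preincubated 5 h at 37 °C before compound addition.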

[18] = A CellTox Green Cytotoxicity Assay to monitor cytotoxicity in HEK293 cells - 40 hour (AID 1224871); note: nearly all actives have a fitted effect of over 45% in size; note: potency is the fitted concentration of half-maximal effect
Method in brief: as §2

[19] = qHTS RealTime-Glo MT Cell Viability Assay in HepG2 cells - 8 hour (AID 1224873); note: nearly all actives have a fitted effect of over 55% in size; note: potency is the fitted concentration of half-maximal effect
Method in brief: as §3

[20] = qHTS assay to identify small molecule agonists of the hypoxia (HIF-1) signaling pathway - cell viability counter screen (AID 1224844; calls by dose curve; note: nearly all actives have a fitted effect of over 50% in size)
Method in brief: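 Cytotoxicity measured by CellTiter-Glo ATP luminescence in the wells also read for beta-lactamase signal. Cells were HRE-bla ME-180 (2,000/well, 0.5% dialyzed FBS), exposed to compounds for 17 h at 37C.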
% is set by controls: 0 for no effect and ±100 for the full control effect.

Nuclear receptor subfamily 1 group I member 3 (Homo sapiens), sequence (Q14994 whole entry, looked up): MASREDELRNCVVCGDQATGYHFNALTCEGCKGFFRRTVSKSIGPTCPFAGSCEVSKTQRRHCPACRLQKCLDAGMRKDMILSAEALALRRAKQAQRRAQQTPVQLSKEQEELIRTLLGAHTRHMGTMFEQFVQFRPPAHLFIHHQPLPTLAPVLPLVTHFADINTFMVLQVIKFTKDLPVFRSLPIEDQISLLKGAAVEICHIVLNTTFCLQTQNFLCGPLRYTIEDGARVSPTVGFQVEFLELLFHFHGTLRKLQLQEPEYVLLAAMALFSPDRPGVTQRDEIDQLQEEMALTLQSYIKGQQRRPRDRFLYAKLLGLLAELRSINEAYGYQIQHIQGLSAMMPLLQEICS
Thyrotropin receptor (Homo sapiens), sequence (P16473 whole entry, looked up): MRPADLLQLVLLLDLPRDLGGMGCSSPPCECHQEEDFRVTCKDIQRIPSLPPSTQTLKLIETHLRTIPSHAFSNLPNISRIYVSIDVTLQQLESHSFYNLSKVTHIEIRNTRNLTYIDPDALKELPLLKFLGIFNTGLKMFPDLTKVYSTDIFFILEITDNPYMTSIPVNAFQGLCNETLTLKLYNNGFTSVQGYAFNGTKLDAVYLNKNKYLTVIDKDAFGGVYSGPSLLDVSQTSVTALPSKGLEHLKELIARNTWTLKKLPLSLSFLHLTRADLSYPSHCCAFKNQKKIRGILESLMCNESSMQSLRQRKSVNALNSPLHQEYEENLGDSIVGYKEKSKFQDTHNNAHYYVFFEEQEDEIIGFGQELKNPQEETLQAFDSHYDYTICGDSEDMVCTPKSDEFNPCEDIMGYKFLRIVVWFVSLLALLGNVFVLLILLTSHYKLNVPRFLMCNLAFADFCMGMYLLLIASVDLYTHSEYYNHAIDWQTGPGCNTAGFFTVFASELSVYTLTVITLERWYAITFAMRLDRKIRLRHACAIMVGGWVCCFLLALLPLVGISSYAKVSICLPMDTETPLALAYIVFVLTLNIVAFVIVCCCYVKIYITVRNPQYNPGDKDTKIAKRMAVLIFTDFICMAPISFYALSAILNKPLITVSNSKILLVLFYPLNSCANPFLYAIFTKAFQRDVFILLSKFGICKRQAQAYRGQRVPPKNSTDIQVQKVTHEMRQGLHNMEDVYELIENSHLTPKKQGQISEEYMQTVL

N#Cc1nc(Cl)c(Cl)c(Cl)c1Cl
active: Potency [1] 27.3 µM | Potency [2] 24.3 µM | Potency [4] 15.4 µM | Potency [5] 12.2 µM | Potency [6] 34.4 µM | Potency [7] 9.69 µM | Potency [9] 2.19 µM | Potency [11] 17.4 µM | Potency [12] 2.45 µM
inactive: Potency [3] | activity change, positive = activation [8] -76.2% | Potency [10]

C=C1CC[C@H]2O[C@]2(C)CC[C@@H]2[C@@H]1CC2(C)C
inactive: Potency [1] | Potency [2] | Potency [3] | Potency [4] | Potency [5] | Potency [13] | Potency [6] | Potency [14] | Potency [15] | Potency [16] | Potency [7] | activity change, positive = activation [8] 2.38% | Potency [17] | Potency [10] | Potency [11] | Potency [18] | Potency [19]

CC/C=C(\C)C=O
inactive: Potency [1] | Potency [2] | Potency [3] | Potency [4] | Potency [6] | Potency [20] | Potency [15] | Potency [16] | Potency [7] | activity change, positive = activation [8] 5.99% | Potency [17] | Potency [9] | Potency [10] | Potency [11] | Potency [18] | Potency [12] | Potency [19]

CCN(CCC#N)c1ccc(N=Nc2ccc([N+](=O)[O-])cc2)cc1
inactive: Potency [1] | Potency [2] | Potency [4] | Potency [5] | Potency [6] | Potency [20] | Potency [15] | Potency [7] | Potency [17] | Potency [9] | Potency [10] | Potency [11] | Potency [12] | Potency [19]
active: Potency [3] 13.7 µM | activity change, positive = activation [8] 15.7%

CCC1(C)C(=O)N(Cl)C(=O)N1Cl (centres undefined)
inactive: Potency [1] | Potency [2] | Potency [3] | Potency [4] | Potency [13] | Potency [6] | Potency [20] | Potency [14] | Potency [15] | Potency [16] | Potency [7] | activity change, positive = activation [8] -3.41% | Potency [17] | Potency [9] | Potency [10] | Potency [11] | Potency [18] | Potency [19]

CN[C@H]1CC[C@@H](c2ccc(Cl)c(Cl)c2)c2ccc(S(N)(=O)=O)cc21
inactive: Potency [3] | Potency [13] | Potency [15] | activity change, positive = activation [8] -79% | Potency [10]
active: Potency [1] 61.1 µM | Potency [2] 61.1 µM | Potency [4] 61.1 µM | Potency [16] 113 µM | Potency [7] 61.1 µM | Potency [17] 24.5 µM | Potency [9] 19.5 µM | Potency [11] 21.9 µM | Potency [18] 27.5 µM | Potency [12] 24.5 µM | Potency [19] 49 µM

CCCCCCCCc1ccc(Nc2ccc(CCCCCCCC)cc2)cc1
inactive: Potency [1] | Potency [2] | Potency [3] | Potency [4] | Potency [13] | Potency [6] | Potency [20] | Potency [14] | Potency [15] | Potency [7] | activity change, positive = activation [8] -4.1% [at 42.5 µM] | Potency [17] | Potency [9] | Potency [10] | Potency [11] | Potency [12] | Potency [19]
active: Potency [5] 11.9 µM

Nc1c(Br)cc([N+](=O)[O-])cc1Br
inactive: Potency [1] | Potency [2] | Potency [3] | Potency [4] | Potency [13] | Potency [14] | Potency [15] | activity change, positive = activation [8] -20.8% | Potency [9] | Potency [10] | Potency [11] | Potency [19]
active: Potency [5] 54.5 µM

CCCCCCCCCCCCN1CCCC1=O
active: Potency [3] 54.5 µM
inactive: Potency [1] | Potency [2] | Potency [4] | Potency [5] | Potency [14] | activity change, positive = activation [8] -16.7% | Potency [10] | Potency [11]

C=Cc1ccc(O)c(OC)c1
inactive: Potency [1] | Potency [2] | Potency [3] | Potency [4] | Potency [6] | Potency [20] | Potency [15] | Potency [16] | Potency [17] | Potency [9] | Potency [10] | Potency [11] | Potency [18] | Potency [19]

CCCCCCCCCCCCS(=O)(=O)Cl
inactive: activity change, negative = cytotoxicity [1] -7.2% [at 19 µM] | activity, negative = inhibition [2] -3.15% [at 19 µM] | activation [3] -0.0973% [at 19 µM] | viability change, negative = cytotoxic [4] 3.05% [at 19 µM] | activation [6] -1.12% [at 19 µM] | activity change, negative = cytotoxicity [20] -3.11% [at 15.8 µM] | activation (H2AX phosphorylation) [14] 0.0057% [at 31.6 µM] | activation [15] 1.7% [at 15.8 µM] | activity change, negative = cytotoxic [9] 18.8% [at 15.8 µM] | cytotoxicity [10] 0.643% [at 15.8 µM] | activity change, negative = cytotoxic [11] 12.8% [at 15.8 µM] | viability change, negative = cytotoxic [19] -5.43% [at 15.8 µM]

Cn1ccnc1
inactive: Potency [1] | Potency [2] | Potency [3] | Potency [4] | Potency [5] | Potency [6] | Potency [20] | Potency [14] | Potency [16] | Potency [7] | activity change, positive = activation [8] 1.09% | Potency [17] | Potency [9] | Potency [10] | Potency [11] | Potency [18] | Potency [12] | Potency [19]

CC(C)(C)c1cc(CCC(=O)OCCSCCOC(=O)CCc2cc(C(C)(C)C)c(O)c(C(C)(C)C)c2)cc(C(C)(C)C)c1O
inactive: Potency [1] | Potency [2] | Potency [3] | Potency [4] | Potency [6] | Potency [20] | Potency [14] | Potency [15] | Potency [16] | Potency [7] | activity change, positive = activation [8] -3.83% [at 42.5 µM] | Potency [9] | Potency [10] | Potency [18]

Source: PubChem BioAssay (Tox21)
